aSyn 5UTR act: Activators working through SNCA 5'UTR binding (MLPCN) | alpha-synuclein 5'UTR reporter, activators screen | activity score, % (tested at 7.5 µM), hits read low | 300,000 tested, 7.1% active; in the data active = activity score below about -60%
Active calls of the source: *. Not all results are given here.

SMILES	aSyn 5UTR act
Cc1nc(-c2ccc(S(=O)(=O)Oc3ccccc3Cl)s2)cs1	-68*
CCCc1ccc(OCc2ccc(C(=O)O)o2)c(OC)c1	-94*
COc1ccc(F)cc1CN1CCN(c2ncnc3scc(-c4ccccc4)c23)CC1	98
COc1cc2ccccc2cc1C(=O)Nc1ccc(N2CCN(C)CC2)cc1	-176*
Cc1ccccc1C(=O)Nc1ccc(Br)c(C)n1	-113*
O=C(NCCC1=CCCCC1)C(=O)c1c[nH]c2ccccc12	-81*
CCS(=O)(=O)c1ccc2oc(Nc3ccccc3Br)nc2c1	-108*
Cn1cccc1C(=O)NNC(=O)c1ccccc1Br	-97*
Cc1cccc(NC(=O)NC(=O)c2ccccc2)n1	-139*
Cc1cccc(NC(=O)Nc2ccc([N+](=O)[O-])cc2)n1	-97*
Cn1cc(SCC(=O)Nc2ccc3c(c2)OCCO3)c2ccccc21	-78*
O=C(Nc1ncc(Cc2ccccc2)s1)C1COc2ccccc2O1 (stereo not given)	-190*
Cc1ccc(C(=O)N/C(=C\c2ccc(-c3ccccc3[N+](=O)[O-])o2)C(=O)NCCCN2CCOCC2)cc1	71
CCCc1cc(C(=O)Nc2ccccc2C(=O)OC)no1	-71*
COc1cccc2sc(/N=C/N(C)C)nc12	-81*
Cc1cc(C)n2cc(-c3ccc(Cl)cc3)c(C(=O)O)c2n1	-99*
Cc1ccc(C(=O)CC(=O)c2ccccc2)cc1	-238*
CCCCCCCCCCCCCCCC[N+](C)(C)CC	101
Cc1ccc(Nc2nc(-c3cccnc3)nc3ccccc23)cc1	-95*
Cc1ccc(NC(=S)c2ccccc2)cc1	-152*
Cc1ccc(C(=O)c2oc3ccc(Cl)cc3c2NC(=O)CN2CCN(C)CC2)cc1	-108*
O=c1[nH][nH]c(-c2ccccc2O)c1C(C[N+](=O)[O-])c1ccc(Cl)cc1Cl (stereo not given)	-83*
Cc1ccc(/C=N/Nc2ccc(C(=O)O)cc2)o1	-70*
C=CCc1cccc(C=Nc2cccn3cc(-c4ccccc4)nc23)c1O	-89*
COC(=O)c1ccc(COc2ccc(C(C)(C)C)cc2)o1	-167*
SMILES	aSyn 5UTR act
COC(=O)c1sccc1N/N=C/c1cccc(Oc2ccccc2)c1	-64*
C=CCc1cccc(C=Nc2cc(Br)ccc2O)c1O	-110*
Cc1ccc(OCc2cc(C(=O)N3CCN(C4CCCCC4)CC3)no2)cc1C	-62*
Cc1sc(NC(=O)COc2ccccc2)c(C#N)c1C	-91*
COc1ccc(C2CC(C)(c3ccc(OC)cc3)Nc3ccccc3N2)cc1 (stereo not given)	-192*
Cc1nc2cc(NC(=O)c3ccc(Br)s3)ccc2s1	-83*
S=C(Nc1ccccc1)Nc1ccc(Cl)cc1Cl	-91*
Cc1ccc(SCc2cc(=O)n3ccsc3n2)c(C)c1	-79*
CC1CCN(C(=O)COC(=O)c2n[nH]c3ccccc23)CC1	-144*
O=c1c2c(nc3cc(-c4ccc(F)cc4)[nH]n13)CCC2	-87*
CCC(C)(C)C1CCc2[nH]nc(C(=O)N/N=C(\C)c3ccco3)c2C1 (stereo not given)	-136*
N/C(=N\OC(=O)c1ccccc1[N+](=O)[O-])c1ccccn1	-104*
O=C(O)c1ccc(/C=C/C(=O)c2ccc3c(c2)OCCCO3)cc1	-135*
Cc1nnsc1SCCNC(=O)Nc1ccc(Cl)cc1	-98*
Cc1cccc(NC(=O)c2sc3nc(-c4ccccc4)cn3c2C)n1	-124*
Cn1c(CNc2ccccc2O)nc2ccccc21	-154*
Oc1csc(Cc2nc(-c3ccc(Br)cc3)cs2)n1	-291*
Cc1nc(/C=C/c2ccccc2)cc(/C=C/c2ccccc2)n1	-104*
COC(=O)c1sc(NC(=O)c2ccco2)nc1C	-69*
CCCn1c(CNc2ccccc2O)nc2ccccc21	-84*
Cc1cc(N2CCCCCC2)nc2ccc(F)cc12	-64*
c1ccc(-c2ccc3c(c2)NCCN3)cc1	-113*
N#CCCN/N=C(/Cc1nc2ccccc2[nH]1)c1ccc(Cl)cc1	-67*
O=c1c(/C=C(\O)c2ccccc2)nc2ccccc2n1-c1ccccc1	-127*
COc1ccc(-c2csc(Nc3ncccn3)n2)cc1C	-76*
SMILES	aSyn 5UTR act
O=C(Nc1nc2ccccc2[nH]1)C1CCN(S(=O)(=O)c2cccs2)CC1	-70*
O=C(NCCCc1ccccc1)c1cccs1	-88*
Cc1ccc(NC(=O)Cn2nnc3ccccc3c2=O)cc1	-93*
O=C(O)[C@@H]1CCCC[C@@H]1C(=O)N1CCc2ccccc2C1CN1C(=O)c2ccccc2C1=O (stereo not given in full)	68
CCC1CCCCN1S(=O)(=O)c1ccc(C(=O)Nc2nnc(-c3ccccc3Cl)o2)cc1 (stereo not given)	56
N#Cc1c(NC(=O)CSc2ncn[nH]2)sc2c1CCCC2	84
Nc1ccc2nc3c(=O)n(C4CCCCC4)c(=O)[nH]c3nc2c1	-130*
CC(=O)Nc1cc(-c2ccc(F)cc2)[nH]n1	-77*
Cc1cc(C)c2c(N)c(C(=O)Nc3ccc(C)c(C)c3)sc2n1	-63*
COc1ccccc1C(=O)Nc1cccc(NC(=O)c2ccccc2OC)n1	-112*
O=C(COc1ccccc1Br)Nc1ccc2c(c1)OCCCO2	-133*
O=C(/C=C/NCc1cccnc1)c1ccc(Br)cc1	-66*
N#CCN1CCN(CC(=O)Nc2ccc(OCc3ccccc3)cc2)CC1	-62*
O=C(CCc1ccccc1)Nc1ccc2ccccc2n1	-146*
O=C(Nc1nnc(C2CC2)s1)C1Cc2ccccc2CN1S(=O)(=O)c1ccccc1F (stereo not given)	-178*
Cc1cc2ncn(CCOc3ccccc3)c2cc1C	-168*
N#C/C(=N\Nc1ccccc1[N+](=O)[O-])C(=N)N1CCCCC1	-112*
CCOC(=O)C1CCCN(C(=O)c2cc(COc3ccc(C)nc3)on2)C1 (stereo not given)	-86*
C/C(=N\NC(=O)COc1ccc(C(C)(C)C)cc1)c1ccc(-n2ccnc2)cc1	-133*
OCCCNc1c2ccccc2nc2ccccc12	-155*
O=C(NCC1CCCO1)C(=O)N/N=C/c1ccc(OCc2ccccc2Cl)cc1 (stereo not given)	-106*
Cc1ccc2nc(C(O)C(O)c3nc4ccc(C)cc4[nH]3)[nH]c2c1 (stereo not given)	-159*
O=C(/C=C/Sc1ccc(C(F)(F)F)cn1)c1ccccc1	-72*
NC(=O)c1ccc(-c2ncc(-c3ccccc3)o2)cc1	-68*
Cc1ccc2c(Cl)c(C(=O)N/N=C/c3cccn3C)sc2c1	-135*
CCN(CC)c1ccc(C(=O)NNC(=O)c2cccn2C)cc1	-115*
Cc1cc(C)n(-c2ccc(C(=O)Nc3ccc4c(c3)OCCO4)cc2)n1	-101*
COc1ccc(OC)c(Nc2nc(NCCO)c3ccccc3n2)c1	-68*
Cc1cc(C(=O)CSc2nncn2C)c(C)n1-c1ccccc1	-67*
Cc1ccc2c(c1)OC(c1ccc3c(c1)OCCO3)CC2=O (stereo not given)	-151*
